Pf growth 48h: P. falciparum growth inhibition at 48 hours (one generation); Potency, µM (series often up to 28.7 µM), for the others: at the top dose activity change, negative = inhibition, actives largely listed as inhibitors; P. falciparum luciferase growth in erythrocytes, 48 h; AID 504832; hit rate 5.9% among 310,000; further: on the % scale 0 is the no-effect control and ±100 the full control effect
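Parasite viability was followed by luminescence of a genomically integrated firefly luciferase. Cultures held 0.1% parasitemia at 2% hematocrit (final), incubated under 5% CO2 at 37 C.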
NS1 inh: influenza NS1 inhibition. Potency, µM (top dose mostly 46.1 µM), inactives show at the top dose activity, positive = more growth. hit rate 0.4% among 270,000. AID 2326; calls by dose curve; further: actives are rising curves; nearly all actives have a fitted effect of over 50% in size
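A cell-based growth assay was used: compounds that relieve NS1-induced slow growth of budding yeast raise OD600. Assay medium was yeast nitrogen base with ammonium sulphate and -URA supplement, pH 6.0, with 2% galactose.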
VACV mCherry inh: inhibitors of vaccinia virus infection (mCherry reporter signal); AID 720579; hit rate 0.63% among 310,000; Potency, µM (top dose mostly 36.5 µM), for inactives: at the highest dose activity change, negative = inhibition, most hits filed as inhibitors; Vaccinia virus mCherry reporter infection, fluorescence; calls by dose curve; tested in A549 cells; further: on the % scale 0 is the no-effect control and ±100 the full control effect; nearly all actives have a fitted effect of over 35% in size
VACV Venus inh: vaccinia inhibition (Venus reporter). Potency, µM (top dose mostly 36.5 µM), for the others: top-dose activity change, negative = inhibition, hits mostly inhibitors. Vaccinia virus Venus reporter expression, fluorescence. hit rate 0.46% among 330,000; calls by dose curve; tested in A549 cells; further: on the % scale 0 is the no-effect control and ±100 the full control effect; nearly all actives have a fitted effect of over 30% in size
Pf growth 96h: inhibits malaria parasite growth, 96 h | Potency, µM (series often up to 28.7 µM), for inactives: at the top dose activity change, negative = inhibition, actives largely listed as inhibitors | AID 504834 | P. falciparum luciferase reporter growth, 96 h | hit rate 6.9% among 320,000; further: on the % scale 0 is the no-effect control and ±100 the full control effect
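Erythrocytes infected with luciferase-expressing P. falciparum were dispensed at 2% hematocrit and 0.05% parasitemia (final), then incubated with compounds 96 hours at 37 C in 5% CO2. Luminescence after detection reagent addition reported growth.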
HCV inhibitor: blocks hepatitis C virus; AID 651820; Potency, µM (titrated, usually from 41.8 µM), for inactives: at the top dose activity change, negative = inhibition, actives largely listed as inhibitors; Huh7.5.1 HCVcc-Cre infection, luciferase reporter, 44 h; hit rate 3.4% among 340,000; further: on the % scale 0 is the no-effect control and ±100 the full control effect
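Compounds are dispensed onto cells plated 4 h earlier at 1,000 per well, with HCVcc-Cre virus (about 0.5 moi) added next. Following 44 h of culture, luminescent signal is measured for 15 sec after 15 min with substrate at room temperature.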
* hit, by the source's call; i = inactive; ? = inconclusive; . = not tested or not shown; [ ] = another dose, or the depositor's remark. This is a sample that favours compounds with a hit; in the whole collection about 11% have one here. Unless noted, the call rests on the fitted dose curve; in most records, active means well fitted inhibition curve with a large enough effect; inconclusive means small, poorly fitted or top-dose-only effect, or another doubt; inactive means no such curve, though single readings can be large or run the other way. Potency means the concentration at half of the fitted maximal effect.

SMILES | Pf growth 48h | NS1 inh | VACV mCherry inh | VACV Venus inh | Pf growth 96h | HCV inhibitor
COc1ccc(C(=O)CCC(=O)N2CCN(c3cc(C)ccc3C)CC2)cc1 | 10% | -40% | . | . | 27% | 10µM*
Cc1cc(NC(=O)c2ccc3c(c2)C(=O)N(C)C3=O)no1 | . | -4% | . | . | 2.9µM* | 11%
Cc1ccc2[nH]c3c(c2c1)CN(C(=O)CN1CCN(Cc2ccc4c(c2)OCO4)CC1)CC3 | ? | -2% | . | ? | 9.3µM* | ?
COC(=O)C1=CN(Cc2ccc(OC)cc2)C=C(C(=O)OC)C1c1cc(OC)c(OC)c(OC)c1 | 1.3µM* | 4% | 34% | -8% | ? | -17%
N#Cc1c(N)nc2c3c(sc(=N)c2c1N)NC(=O)CC3c1ccccc1 (stereo not given) | ? | 24% | -20% | -21% | -23% | -13%
COC(=O)CCn1[nH]c(=O)c2ccccc2c1=O | 0% | 3% | -12% | 0% | 9.3µM* | 34%
CC(=O)c1sc(-c2ccccc2)cc1N | 62% | -4% | -5% | -21% | 93% | 8.9µM*
C[C@H](CO)N1C[C@H](C)[C@@H](CN(C)C(=O)Nc2ccc(C(F)(F)F)cc2)Oc2c(NC(=O)C3CCCCC3)cccc2C1=O | . | . | i | 0% | . | -23%
CC(C)[C@H](NC(=O)c1ccco1)C(=O)OCc1cc(=O)n2c(n1)sc1ccccc12 | 12% | -4% | -10% | -6% | 35% | 0%
Cc1ccc(S(=O)(=O)CCSc2cccc(C(=O)O)c2)cc1 | ? | 14% | . | . | 193% | 3%
CC(C)(C)c1ccccc1OCCOCCNCc1ccccc1 | 8.3µM* | -9% | -21% | ? | 23% | 12%
Cc1ccccc1CN1CCCC(C(=O)Nc2ccccc2Oc2cccnc2)C1 (stereo not given) | 2.6µM* | -1% | . | . | 3% | -9%
CCN1C(=O)CC(=O)N(CC)C1=S | . | . | i | 1% | . | .
CCc1nc2ccc(C(=O)NCCCN3CCN(c4ccc(F)cc4)CC3)cc2nc1CC | ? | 1% | ? | ? | 34% | ?
Cc1ccc(C(=O)N(Cc2cccnc2)Cc2cc3cc(C)ccc3n3nnnc23)cc1 | ? | 1% | . | . | -2% | ?
Nc1cccnc1S(=O)(=O)c1ccccc1 | 0% | 1% | i | -15% | 10% | 13%
CCOc1ccc(-n2cc(-c3ccccc3)c3c(=O)[nH]cnc32)cc1 | ? | . | ? | -24% | ? | 17%
O=S(=O)(NCC(c1ccco1)N1CCOCC1)c1ccc(F)cc1 (stereo not given) | . | . | -7% | 0% | . | .
CC1CCC/C(=C(\C#N)c2nc(-c3cc4ccccc4oc3=O)cs2)C1 (stereo not given) | 296% | 25% | -26% | -14% | 6.6µM* | ?
Clc1ccc(/C=N/Nc2nnc(Cl)c3ccccc23)cc1 | 332% | -1% | -13% | -9% | -11% | 7%
COc1ccc(N2CCN(C(=O)CCCN3C(=O)c4cccc5cccc(c45)C3=O)CC2)cc1 | ? | 9% | . | . | 31% | ?
Nc1nc(Nc2ccccc2)nc2ccccc12 | 3.3µM* | -34% | i | -24% | ? | 7%
COc1ccc(NCCC(O)c2ccc(Cl)cc2)cc1 (stereo not given) | 5% | -2% | -13% | -7% | -6% | 18%
CCN(CC)S(=O)(=O)c1ccc(N2CCCC2)c(C(=O)OCC(=O)/C(C#N)=C(\C)N)c1 | 9.3µM* | -3% | . | . | 0% | ?
C=CCN(C(=O)CC(NC(C)=O)c1ccccc1)c1nc(-c2ccc(S(C)(=O)=O)cc2)cs1 (stereo not given) | 9.3µM* | -6% | ? | -28% | ? | ?
COCC(=O)N[C@@H]1c2cc(OC)c(OC)cc2C[C@H]1OCc1ccccc1 | . | . | i | -4% | . | -24%
COCCn1c(SCc2cccc([N+](=O)[O-])c2)nc2ccccc2c1=O | 9.3µM* | -9% | ? | -6% | ? | 11µM*
c1ccc(CN2CCC(Nc3nc(-c4cccnc4)nc4ccccc34)CC2)cc1 | ? | . | ? | 13µM* | ? | ?
